Here are results for six compounds from PubChem BioAssay.

The nature of experiment [1]: viability loss in pontine glioma line – cell-based, SU-DIPG-XVII, MIPE5.0, CellTiter-Glo, qHTS, dose response (AID 1347060).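 For AC50: cells exposed to compound for 48 hours before viability readout.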 The following applies: CellTiter-Glo ATP luminescence.
Experiment [2] is described as follows: viability loss in pontine glioma line – cell-based, SU-DIPG-XIII, MIPE4.0, CellTiter-Glo, qHTS, dose response (AID 1347061; cut-off not given, nearly all actives have AC50 up to about 37 µM;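 note: cells exposed to compound for 48 hours before readout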). To be noted: CellTiter-Glo ATP luminescence.
The nature of experiment [3]: viability loss in pontine glioma line – cell-based, JHH-DIPG-1, MIPE4.0, CellTiter-Glo, qHTS, dose response (AID 1347062; cut-off not given, nearly all actives have AC50 up to about 27 µM;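 for AC50: cells exposed to compound for two days before readout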). To be noted: JHH-DIPG-1 viability, CellTiter-Glo ATP luminescence.
Experiment [4] in a line: viability loss in pontine glioma line – cell-based, SU-DIPG-IV, MIPE4.0, CellTiter-Glo, qHTS, dose response (AID 1347063; cut-off not given, nearly all actives have AC50 up to about 30 µM;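 note: compound exposure lasted 48 hours before the viability readout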). The following applies: CellTiter-Glo ATP luminescence.
Experiment [5] is described as follows: viability loss in pontine glioma line – cell-based, SU-DIPG-XIII, MIPE5.0, CellTiter-Glo, qHTS, dose response (AID 1347064; cut-off not given, nearly all actives have AC50 up to about 23 µM;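 for AC50: cells exposed to compound for 48 hours before the viability read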). To be noted: CellTiter-Glo ATP luminescence.
Experiment [6] is described as follows: viability loss in pontine glioma line – cell-based, SU-DIPG-XXV, MIPE5.0, CellTiter-Glo, qHTS, dose response (AID 1347065).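 Note: cells exposed to compound for 48 hours before ATP readout.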 The following applies: CellTiter-Glo ATP luminescence.
A short description of experiment [7]: growth inhibition of DIPG cells – cell-based, MIPE4.0 library, CellTiter-Glo luminescence, qHTS (AID 1347066; cut-off not given, nearly all actives have AC50 up to about 30 µM;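 note: cells exposed to compound for 48 hours before readout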). To be noted: SU-DIPG-VI viability, CellTiter-Glo ATP luminescence.
A short description of experiment [8]: JHH-DIPG-1 glioma cell viability, MIPE5.0 library, CellTiter-Glo luminescence, qHTS (AID 1347067).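 Note: cells exposed to compound for 48 hours before readout.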 The following applies: JHH-DIPG-1 glioma viability, CellTiter-Glo ATP luminescence.
A short description of experiment [9]: growth inhibition of DIPG cells – cell-based, MIPE5.0 library, qHTS (AID 1347068; cut-off not given, nearly all actives have IC50 up to about 30 µM;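 for IC50: cells exposed to compound for 48 hours before viability readout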). To be noted: SU-DIPG-XXV viability.
Experiment [10] in a line: viability loss with induced miR-34 in A549 – imaging, A549 dox-inducible miR-34, nuclei and caspase counts, primary screen (AID 1347080;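 active = compounds whose cell count with miR-34 switched on is under 0.7 times the count with it off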). The following applies: A549 miR-34 inducible, Hoechst nuclei count, 48 h.

Records with an inconclusive call do not appear. Calls of active or inactive are those of the source. Unless noted, no cut-off is given here; in the data, nearly all actives have AC50 up to about 26 µM.

In the case of `COc1cc(CCc2cc(NC(=O)c3ccc(N4C[C@@H](C)N[C@@H](C)C4)cc3)n[nH]2)cc(OC)c1`, the half-maximal activity concentration (AC50) is 0.417 µM (active) in [1]; 8.33 µM (active) in experiment [2]; 18.7 µM (active) in [3]; 16.6 µM (active) in experiment [4]; 0.235 µM (active) in experiment [5]; 0.263 µM (active) in experiment [6]. In addition, the values for the half-maximal activity concentration (AC50) in [7] and in experiment [8] were 23.5 µM (active) and 13.2 µM (active), respectively. Besides, the IC50 in experiment [9] is 8.33 µM (active).
Take `C=CCNC1=C2C[C@@H](C)C[C@H](OC)[C@H](O)[C@@H](C)/C=C(\C)[C@H](OC(N)=O)[C@@H](OC)/C=C\C=C(/C)C(=O)NC(=CC1=O)C2=O`: the concentration at half-maximal activity (AC50) in experiment [1] was 1.18 µM (active); in [2], 1.05 µM (active); in experiment [3], 2.64 µM (active); in experiment [4], 0.118 µM (active); in [6] it was 7.42 µM (active); in experiment [7], 14.8 µM (active). Further, the half-maximal activity concentration (AC50) in experiment [8] is 0.934 µM (active). Besides, the compound was classed as inactive in [5]. Moreover, the IC50 in experiment [9] is 10.5 µM (active). Moreover, the fold change in experiment [10] (stronger effect = lower value, cell number ratio, induced over uninduced) was 1.02 (inactive); in [10] (measured here: relative caspase fold change +Dox/-Dox) it was 1.33. The cell count in experiment [10] (measured here: total cells with miR-34 induction, stronger effect = lower value) stood at 1940; in experiment [10] (measured here: total cells without miR-34 induction), 1900.
In the case of `CC(C)(C)c1cc(C(=O)O)c(NC(=O)Nc2ccc3[nH]ncc3c2)s1`, the result in experiment [1], in experiment [2], in [3], in experiment [4], in experiment [5] and in experiment [6] was inactive. Further, the call in experiment [7], in experiment [8] and in [9] was inactive.
As to `CC1(C)SCCN(S(=O)(=O)c2ccc(OCC#CCO)cc2)[C@H]1C(=O)NO`, the compound was classed as inactive in [1], in [2], in experiment [3], in experiment [4], in experiment [5] and in experiment [6]. Besides, the compound was classed as inactive in [7], in experiment [8] and in [9].
Regarding `CCC(C(=O)O)C1CCC(C)C(C(C)C(O)C(C)C(=O)C(CC)C2OC3(C=CC(O)[C@@]4(CC[C@](C)(C5CC[C@@](O)(CC)C(C)O5)O4)O3)C(C)CC2C)O1` (stereo partly drawn), the concentration at half-maximal activity (AC50) is 2.35 µM (active) in [1]; 0.935 µM (active) in experiment [2]; 3.32 µM (active) in experiment [3]; 1.66 µM (active) in experiment [4]; 3.32 µM (active) in experiment [5]; 0.833 µM (active) in [6]. Further, the concentration at half-maximal activity (AC50) is 1.87 µM (active) in experiment [7] and 0.934 µM (active) in experiment [8]. The half-inhibitory concentration (IC50) in experiment [9] was 2.35 µM (active).
Turning to `Cc1cnc(Nc2ccc(F)cc2Cl)nc1-c1c[nH]c(C(=O)N[C@H](CO)c2cccc(Cl)c2)c1`, the concentration at half-maximal activity (AC50) in [1] is 1.32 µM (active); in experiment [2] it was 18.7 µM (active); in experiment [3], 0.833 µM (active); in [4] it was 0.469 µM (active); in experiment [5] it was 1.32 µM (active); in experiment [6], 2.09 µM (active). Besides, the half-maximal activity concentration (AC50) is 18.7 µM (active) in experiment [7] and 0.833 µM (active) in experiment [8]. Further, the IC50 in experiment [9] was 9.34 µM (active).
